Assay [1] has as its target Sentrin-specific protease 8 (Homo sapiens) (UniProt Q96LD8). Nature of the assay: human SENP8 peptidase blockers, hit retest – biochemical, luminescence, single concentration, confirmation (AID 488912;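 active means mean inhibition across replicates above about 50%, limit read from the data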). The conditions noted are these: Recombinant SENP8, Z-RLRGG-aminoluciferin luminescence, 60 min; at 12.5 µM; stronger effect = higher value.
Assay [2] has as its target Sentrin-specific protease 6 (Homo sapiens) (UniProt Q9GZR1). Nature of the assay: inhibition of human SENP6 catalytic domain – biochemical, luminescence, single concentration, confirmation (AID 488915). To be noted: recombinant SENP6, Z-RLRGG-aminoluciferin luminescence; at 12.5 µM; stronger effect = higher value.
Assay [3] has as its target Sentrin-specific protease 7 (Homo sapiens) (UniProt Q9BQF6). The experiment in a line: human SENP7 peptidase blockers, hit retest – biochemical, luminescence, single concentration, confirmation (AID 488917). To be noted: recombinant SENP7, Z-RLRGG-aminoluciferin luminescence, 40 min; at 12.5 µM; stronger effect = higher value.
For assay [4], the target named is Caspase-3 (Homo sapiens) (UniProt P42574). The experiment in a line: human caspase-3 activity blockade, out-of-family – biochemical, single concentration, selectivity assay for SENP inhibitor project, confirmation (AID 488918;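 active means mean inhibition above about 50%, limit read from the data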;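 further: plate controls were enzyme with DMSO for no effect and wells without caspase-3 for full effect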). The conditions noted are these: purified caspase-3, Z-DEVD-aminoluciferin luminescence, 60 min; at 12.5 µM; stronger effect = higher value.
Caspase-3 (Homo sapiens), sequence (P42574 28-227 limits assumed): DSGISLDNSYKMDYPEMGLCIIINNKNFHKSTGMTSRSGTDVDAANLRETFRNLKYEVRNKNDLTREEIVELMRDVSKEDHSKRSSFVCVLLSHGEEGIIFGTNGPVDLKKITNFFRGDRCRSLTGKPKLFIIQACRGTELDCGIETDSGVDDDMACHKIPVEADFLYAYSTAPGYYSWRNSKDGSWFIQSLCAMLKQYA
Assay [5] can be described thus: Ultra-Glo luciferase signal interference – biochemical, single concentration, SENP8 reaction pre-completed, artefact control for SENP inhibitor project, confirmation (AID 488919;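 active means mean inhibition above about 50% when retested at one dose, limit read from the data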;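 further: plate controls were DMSO wells with completed reaction for no effect and substrate without enzyme for full effect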). The conditions noted are these: Pre-incubated SENP8/Z-RLRGG-aminoluciferin, luciferase luminescence interference; at 12.5 µM; stronger effect = higher value.
A short description of assay [6]: PERK-eIF2a-CHOP pathway stimulators, retested – cell-based, CHO-CHOP luciferase reporter, single concentration, confirmation (AID 463112; in the data active means activation above about 33%;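 further: 0% = DMSO wells and 100% = tunicamycin 10 µg/mL wells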). The conditions noted are these: CHO-CHOP cells, CHOP-luciferase reporter luminescence; at 10 µM; stronger effect = higher value; percent of tunicamycin response, DMSO as zero.
The target in assay [7] is Tumor necrosis factor receptor superfamily member 10B (Homo sapiens) (UniProt O14763). Nature of the assay: viability loss of caspase-8 NB7 cells with TRAIL – with/without TRAIL, luminescence panel, confirmation (AID 651596; in the data active means activity above about 50%). The conditions noted are these: NB7 neuroblastoma + caspase-8, TRAIL sensitization, NB7 Caspase-8, with TRAIL, mean of runs, at 10 µM, stronger effect = higher value.
Tumor necrosis factor receptor superfamily member 10B (Homo sapiens), sequence (O14763 whole entry, looked up): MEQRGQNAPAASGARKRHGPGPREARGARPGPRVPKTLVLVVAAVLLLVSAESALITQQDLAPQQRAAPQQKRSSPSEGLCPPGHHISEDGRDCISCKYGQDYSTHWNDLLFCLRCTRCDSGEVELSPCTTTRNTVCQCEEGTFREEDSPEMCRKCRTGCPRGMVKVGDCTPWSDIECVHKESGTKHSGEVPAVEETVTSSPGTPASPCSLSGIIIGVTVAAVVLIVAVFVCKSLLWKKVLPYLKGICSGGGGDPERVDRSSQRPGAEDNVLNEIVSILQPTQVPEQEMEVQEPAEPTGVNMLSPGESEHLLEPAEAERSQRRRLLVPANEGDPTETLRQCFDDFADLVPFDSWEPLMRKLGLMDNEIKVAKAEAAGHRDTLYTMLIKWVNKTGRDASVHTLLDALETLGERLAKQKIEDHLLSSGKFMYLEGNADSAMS

Assay in assay [8]: as above
To be noted: NB7 neuroblastoma + caspase-8, without TRAIL, NB7 Caspase-8, without TRAIL, mean of runs, at 10 µM.

Assay [9] concerns the target Tumor necrosis factor receptor superfamily member 10B (Homo sapiens) (UniProt O14763). The experiment in a line: compound enhancement of TRAIL-induced cell killing – NB7 cells plus caspase-8, luminescence, panel, dose response (AID 652002). The conditions noted are these: NB7 neuroblastoma +caspase-8, TRAIL sensitization, luminescence viability, NB7+Caspase-8, with TRAIL, run 1; at 12.5 µM (top of the series).

For assay [10] the target is unchanged. Described as above. The conditions noted are these: NB7 neuroblastoma +caspase-8, TRAIL sensitization, luminescence viability, NB7+Caspase-8, with TRAIL, run 2; at 12.5 µM (top of the series).
Assay in assay [11]: as above
The conditions noted are these: NB7 neuroblastoma +caspase-8, no TRAIL, compound-alone cytotoxicity counter-screen, luminescence viability, NB7+Caspase-8, run 1; at 12.5 µM (top of the series) unless noted.

Assay in assay [12]: as above
To be noted: NB7 neuroblastoma +caspase-8, no TRAIL, compound-alone cytotoxicity counter-screen, luminescence viability, NB7+Caspase-8, run 2; at 12.5 µM (top of the series) unless noted.

Assay [13] can be described thus: HIF-2a driven luciferase blockers, single dose – luminescence, 786-0 RCC cells, confirmation (AID 651580;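 active means mean inhibition across four replicates of at least 40 percent at the single tested concentration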). To be noted: HIF-2a luciferase reporter luminescence, overnight, at 18.8 µM, stronger effect = higher value.
Assay [14] is described as follows: HIF-1a luciferase reporter signal reduction – MiaPaCa-2 cells, single concentration, counter-screen for HIF-2a inhibitor project, confirmation (AID 651589;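 active means mean inhibition of the reporter signal across four replicates at the single tested dose of 50% or more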). To be noted: MiaPaCa-2 HIF-1a luciferase reporter, desferoxamine, overnight; at 18.8 µM; stronger effect = higher value.

These results are taken from PubChem BioAssay.

The structures appear in SMILES notation. The list shows a part of the results. Activity calls are given as the source filed them.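 How the source made its calls, unless noted: active means mean inhibition above about 50% in the one-dose retest (limit read from the data); inactive means the rest.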

Sentrin-specific protease 8 (Homo sapiens), sequence (Q96LD8 whole entry, looked up, the tested form may be a part): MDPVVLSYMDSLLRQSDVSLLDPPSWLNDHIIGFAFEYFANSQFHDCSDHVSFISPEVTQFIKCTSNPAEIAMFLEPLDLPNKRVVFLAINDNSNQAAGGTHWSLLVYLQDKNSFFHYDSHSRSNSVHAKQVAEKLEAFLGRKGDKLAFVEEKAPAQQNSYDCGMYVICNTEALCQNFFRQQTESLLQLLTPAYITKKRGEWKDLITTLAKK
Sentrin-specific protease 7 (Homo sapiens), sequence (Q9BQF6 706-1050 limits assumed): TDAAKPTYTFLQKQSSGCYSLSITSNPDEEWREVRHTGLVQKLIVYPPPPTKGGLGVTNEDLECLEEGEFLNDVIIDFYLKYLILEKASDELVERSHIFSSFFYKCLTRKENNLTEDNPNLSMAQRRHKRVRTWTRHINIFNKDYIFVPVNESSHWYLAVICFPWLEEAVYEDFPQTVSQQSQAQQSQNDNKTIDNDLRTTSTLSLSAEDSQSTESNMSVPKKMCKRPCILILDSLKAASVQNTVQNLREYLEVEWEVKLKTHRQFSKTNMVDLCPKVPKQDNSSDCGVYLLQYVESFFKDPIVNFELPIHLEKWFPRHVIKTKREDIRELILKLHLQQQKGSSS
Sentrin-specific protease 6 (Homo sapiens), sequence (Q9GZR1 628-1112 limits assumed): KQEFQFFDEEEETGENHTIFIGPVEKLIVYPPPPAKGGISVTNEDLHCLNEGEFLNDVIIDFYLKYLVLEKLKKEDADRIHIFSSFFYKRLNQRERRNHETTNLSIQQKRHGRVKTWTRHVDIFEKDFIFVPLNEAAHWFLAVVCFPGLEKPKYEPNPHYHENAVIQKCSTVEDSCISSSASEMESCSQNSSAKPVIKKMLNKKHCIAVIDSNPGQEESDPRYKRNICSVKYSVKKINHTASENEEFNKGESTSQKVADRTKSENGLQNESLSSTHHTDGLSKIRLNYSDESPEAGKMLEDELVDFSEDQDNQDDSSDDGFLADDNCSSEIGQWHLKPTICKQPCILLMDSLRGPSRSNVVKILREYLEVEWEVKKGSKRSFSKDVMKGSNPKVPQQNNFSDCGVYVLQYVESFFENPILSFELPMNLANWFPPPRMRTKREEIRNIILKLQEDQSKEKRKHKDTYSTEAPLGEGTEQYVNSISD

Take `CC1=NN(C(N)=S)C(=O)C1N=Nc1cc(Cl)ccc1Cl` (stereo not given): the inhibition (in general, the relative decrease from the control value, in per cent) in assay [1] is -5.4% (inactive); in assay [2], -1.7% (inactive); in assay [3], 1.9% (inactive); in [4], -1.2% (inactive); in assay [5], 1.2% (inactive).

For `Cc1ccc(NC(=O)c2sccc2C)cc1[N+](=O)[O-]`, the inhibition in assay [1] was 78% (active); in [2], 77.5% (active); in assay [3], 95.7% (active); in assay [4], 81% (active); in [5], 82.6% (active).

As to `O=C(Nc1ccccc1)c1ccc(NC(=O)c2cccs2)cc1`, the inhibition is -8.2% (inactive) in assay [1]; -4.8% (inactive) in [2]; 0.7% (inactive) in assay [3]; 38.2% (inactive) in [4]; -1.7% (inactive) in assay [5].

With `COc1cc(NC(=O)c2cncc(-c3ccc(C#N)cc3)c2)cc(C(=O)Nc2cccc(C(F)(F)F)c2)c1`, the activation in assay [6] is 83.5% (active). Besides, the activity in [7] was determined as 54.6%; in [8], 26.9%. For the same compound, the activity, % sensitization in assay [9] is -1.86%; in [10] it was -1.47%; in [11], -11.8%; in [12] it was -16.3%.

For the compound `N=c1c2c3c(sc2nc2n1CCCCC2)CCCC3`, the inhibition in assay [1] was 10.9% (inactive); in assay [2], 8.4% (inactive); in assay [3] it was 10.6% (inactive); in assay [4], 11.1% (inactive); in [5], 11.6% (inactive).

On to `O=C1C=CC(=O)N1c1ccc(N2CCCCC2)cc1`, for which the activation in assay [6] is 60.2% (active). Moreover, the inhibition in assay [13] was 17.3% (inactive); in assay [14] it was -4.26% (inactive).

`O=C(Nc1ccncc1)c1cc2ccccc2o1`: the inhibition in assay [1] was 49.1% (inactive); in assay [2], 44% (inactive); in assay [3], 76.1% (active); in [4], 75.6% (active); in assay [5], 49.3% (inactive).

In the case of `O=C(Nc1ccccc1)c1cc2ccccc2[nH]1`, the inhibition is -22.5% (inactive) in assay [1]; -15.9% (inactive) in assay [2]; 1.9% (inactive) in assay [3]; -4.8% (inactive) in assay [4]; 8.3% (inactive) in assay [5].

Regarding `O=C(Nc1nc2ccc([N+](=O)[O-])cc2s1)c1ccncc1`, the inhibition is 16% (inactive) in assay [1]; 17.5% (inactive) in [2]; 15.1% (inactive) in assay [3]; 7.6% (inactive) in [4]; 15.8% (inactive) in assay [5].

With `O=C(Nc1ncc([N+](=O)[O-])s1)C1COc2ccccc2O1` (stereo not given), the inhibition in assay [1] is 98.8% (active); in assay [2] it was 99.8% (active); in assay [3], 103% (active); in assay [4] it was 98.4% (active); in assay [5], 48.6% (inactive).

Take `O=C(Nc1ccc(Cl)cc1)c1ccsn1`: the inhibition in assay [1] was 49.7% (inactive); in assay [2], 46.8% (inactive); in assay [3], 78.1% (active); in assay [4], 60.3% (active); in assay [5], 51.9% (active).

With `COc1ccc(C(=O)Nc2ccc(C3(C#N)CCCC3)cc2)cc1OC`, the inhibition in assay [1] was 93% (active); in assay [2] it was 93.6% (active); in assay [3], 101% (active); in assay [4], 91.9% (active); in [5] it was 83.2% (active).

For the compound `CC(=O)Oc1ccc2c(c1)C(=O)c1ccccc1C2=O`, the inhibition in assay [1] is 38.1% (inactive); in [2], 43.9% (inactive); in assay [3], 67.4% (active); in assay [4], 57.6% (active); in assay [5], 25.6% (inactive).

For the compound `CN(CC(=O)Nc1ccc(Cl)cc1)C(=O)CNC(=O)c1ccc2ccccc2c1`, the inhibition in assay [1] is 15.1% (inactive); in assay [2] it was 12.3% (inactive); in assay [3] it was 66.3% (active); in [4] it was 21.6% (inactive); in assay [5], 1.1% (inactive).

Turning to `O=[N+]([O-])c1ccc2nc(-c3ccccn3)[nH]c2c1`, the inhibition is 57.8% (active) in assay [1]; 56% (active) in [2]; 82.6% (active) in assay [3]; 81.5% (active) in [4]; 48.8% (inactive) in assay [5].

As to `c1ccc2sc(NN=C3CCCC3)nc2c1`, the inhibition is 86.8% (active) in assay [1]; 85.9% (active) in [2]; 98.8% (active) in assay [3]; 88% (active) in assay [4]; 15.5% (inactive) in assay [5].

Consider `COc1cccc(C(=O)Nc2ccc(NC(=O)c3ccco3)cn2)c1`, for which the inhibition in assay [1] is 53.1% (active); in assay [2], 51% (active); in assay [3], 82.4% (active); in assay [4] it was 76.1% (active); in assay [5] it was 62.4% (active).

As for `CCc1ccc(C(=O)COC(=O)c2ccco2)cc1`, the inhibition in [1] was 62.7% (active); in assay [2], 62% (active); in assay [3] it was 83.3% (active); in assay [4], 74.5% (active); in [5], 68% (active).

On to `Oc1cccc2ccc(/C=C/c3ccc(Br)s3)nc12`, for which the inhibition is 31.2% (inactive) in [1]; 63.9% (active) in assay [2]; 52.2% (active) in assay [3]; 59.9% (active) in assay [4]; 9.6% (inactive) in assay [5].

Regarding `Cc1ccc(F)c(NC(=O)CCc2ccccc2)c1`, the inhibition was 36.4% (inactive) in assay [1]; 30.4% (inactive) in assay [2]; 68.6% (active) in assay [3]; 60.7% (active) in assay [4]; 44.8% (inactive) in [5].

Consider `O=c1c(-c2ccccc2)coc2cc(O)ccc12`, for which the inhibition in assay [1] is 61.7% (active); in [2], 60.2% (active); in assay [3] it was 88.2% (active); in [4] it was 85.9% (active); in assay [5], 74.8% (active).

For the compound `Cc1cccc(NC(=O)COc2ccc(Br)cc2C)n1`, the inhibition in assay [1] was 1% (inactive); in assay [2], 50% (inactive); in assay [3], 7.4% (inactive); in assay [4], 20.8% (inactive); in assay [5] it was 11.1% (inactive).

Turning to `CC(OC(=O)c1ccc2ccccc2n1)C(=O)c1ccccc1` (stereo not given), the inhibition is 54.3% (active) in assay [1]; 50% (inactive) in [2]; 87.7% (active) in assay [3]; 75% (active) in assay [4]; 64.5% (active) in assay [5].
